Experimental data reported in PubChem BioAssay AID624330 (Southern Research Specialized Biocontainment Screening …, 2012).
Screen size: about 340,000 compounds; about 2,100 (0.62%) were called active.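 Rule for the calls: active = first-screen hits whose inhibition reached a set limit at any dose in the follow-up dose series; inconclusive = inhibition above the set first-screen limit but never retested; inactive = the rest.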 The list is a sample of the results. Results with a measured potency or affinity are listed apart.

molecular target: Rac GTPase-activating protein 1 (Homo sapiens) (UniProt Q9H0H5); test: blockers of MgcRacGAP-driven Rac1 GTP hydrolysis – biochemical, ADP Hunter fluorescence, primary and confirmatory, confirmation (AID 624330); settings: MgcRacGAP-stimulated Rac1 GTP hydrolysis, at 30 µM, hits give high values, GST-tagged Rac1 F28L mutant substrate;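 note: fluorescence reports GDP produced by GAP-driven GTP hydrolysis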
Sequence (Q9H0H5 whole entry, looked up): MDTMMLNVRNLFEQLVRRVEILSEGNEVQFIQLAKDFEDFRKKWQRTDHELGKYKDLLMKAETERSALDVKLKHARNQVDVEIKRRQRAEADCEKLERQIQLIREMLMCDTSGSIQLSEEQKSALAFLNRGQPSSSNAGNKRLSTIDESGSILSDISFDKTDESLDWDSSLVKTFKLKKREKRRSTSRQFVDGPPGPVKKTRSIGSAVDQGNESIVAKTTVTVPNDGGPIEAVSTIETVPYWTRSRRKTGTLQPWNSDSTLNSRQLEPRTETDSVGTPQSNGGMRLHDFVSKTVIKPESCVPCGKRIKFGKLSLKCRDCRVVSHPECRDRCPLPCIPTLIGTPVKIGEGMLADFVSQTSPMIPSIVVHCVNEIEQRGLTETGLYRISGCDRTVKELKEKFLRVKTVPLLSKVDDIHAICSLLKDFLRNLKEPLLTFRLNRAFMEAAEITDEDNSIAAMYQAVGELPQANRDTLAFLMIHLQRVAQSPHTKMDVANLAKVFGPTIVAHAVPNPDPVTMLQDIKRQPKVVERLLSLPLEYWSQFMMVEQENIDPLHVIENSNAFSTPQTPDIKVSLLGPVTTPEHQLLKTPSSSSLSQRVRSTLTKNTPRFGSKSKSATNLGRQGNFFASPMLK

inhibition, inactive:
S=c1[nH]nc2nnc3ccccc3n12 17.6%
Cn1c(=S)[nH]c2ccccc21 11.4%
COc1cc(NC(=O)c2cccc(F)c2)cc(OC)c1OC 8.45%
C=CCn1c2ccccc2c2n[nH]c(=S)nc21 3.05%
COCCNC(=O)c1c[nH]c2ccc(S(=O)(=O)N3CCC4(CC3)OCCO4)cc2c1=O 10.7%
N#Cc1ccccc1N=C1CCCN1Cc1ccccc1 16.7%
Cc1ccc(N=C2CCCCCN2C)c(C#N)c1 3.58%
CCc1ccc(OCC(O)Cn2c(N3CCCCC3)nc3c2c(=O)[nH]c(=O)n3C)cc1 (configuration not stated) -4.27%
O=C(Nc1ccccc1Cl)OCC#CCOC(=O)Nc1ccccc1Cl 11%
O=C(Nc1ccccc1Cl)Oc1ccc(Cl)cc1Cl 9.61%
C[C@@H]1CN([C@@H](C)CO)C(=O)CCCn2nncc2CO[C@H]1CN(C)C(=O)Nc1ccc(N2CCCCC2)cc1 11.5%
O=C(CCN1C(=O)/C(=C/c2ccccc2Cl)SC1=S)NN1CCOCC1 4.7%
Cn1nccc1NC(=O)Nc1cccc(Cl)c1Cl 2.52%
CC(C)(C)c1nnc(N/N=C/c2ccccc2)n(N)c1=O 8.65%
CC(C)(C)c1nnc(N/N=C/c2ccc(Br)cc2)n(N)c1=O 9.58%
CCOc1ccc(NC(=O)CN(C)C(=O)c2cn(-c3ccc(F)cc3)nc2-c2cccc(OC)c2)cc1OCC 0.09%
CC(OC(=O)/C=C/c1ccccc1)C(=O)Nc1ccc2c(c1)OCCO2 (configuration not stated) 9.16%
O=C(NCCc1nc2ccccc2[nH]1)Nc1ccccc1 8.22%
NS(=O)(=O)c1cccc(NC(=O)c2cccc(-c3ccc(O)cc3)c2)c1 12.5%
COc1cccc(C(=O)Nc2cccc(NC(C)=O)c2)c1 10.6%
COc1ccc(NC(=O)c2cc(OC)c(OC)c(OC)c2)cn1 7.64%
COc1ccc(NC(=O)c2cccc(Oc3ccccc3)c2)cn1 4.7%
CCOc1ccc(N(C(C)C(=O)Nc2ccc(OC)cc2)S(C)(=O)=O)cc1 (configuration not stated) 9.57%
Cc1ccc(NC(=O)COC(=O)c2cc(Cl)ccc2[N+](=O)[O-])cc1 9%
O=C(c1c(O)cc(O)cc1O)C1c2c(cc(O)c3c2O[C@H](c2ccc(O)cc2)[C@@H](O)C3)OC1c1ccc(O)cc1 (some centres not stated) 12.8%
O=C1c2c(O)cc(O)cc2O[C@H](c2ccc(O)c(O)c2)[C@H]1O 13.3%
COc1cc2c3c([nH]c2cc1F)C(=O)NCC3 9.04%
O=[N+]([O-])c1cccc(CSc2nc3ccccc3[nH]2)c1 3.52%
CCN(CC(=O)Nc1cc(Cl)ccc1C)C(=O)COc1ccccc1F -0.45%
Brc1ccc(/C=N/Nc2ccccn2)cc1 10.9%
CCOc1ccc(/C=N/Nc2ccccn2)cc1OC 6.25%
C(=N\n1cnnc1)/c1ccc(N2CCOCC2)cc1 8.48%
COc1cc(/C=N/Nc2ccccn2)ccc1OCC(C)C 1.63%
Clc1ccc(/C=N/Nc2ccccn2)cc1 11.1%
CCCOc1ccc(/C=N/Nc2ccccn2)cc1OC 13.1%
C=CCOc1ccc(/C=N/Nc2ccccn2)cc1OC 9.55%
Cc1ccc(N/N=C/c2ccc(N3CCOCC3)cc2)cc1C 24.2%
COc1ccccc1-c1nnc(SC)n1C 7.84%
CC(=O)N1N=C(c2ccccc2)CC1c1ccc2c(c1)OCO2 (configuration not stated) 13.6%
CC(C)(C)OC(=O)C[C@H]1C/C=C\C[C@@H](CC(=O)NCCO)C(=O)N[C@H](Cc2ccccc2)COC1=O 5.95%
CC1Cc2ccccc2N1S(=O)(=O)c1cnc(Cl)c(Cl)c1 (configuration not stated) 6.78%
O=S(=O)(NCC(c1ccc2c(c1)OCO2)N1CCOCC1)c1ccccc1 (configuration not stated) 4.31%
O=C(CCCC1=NS(=O)(=O)c2ccccc2N1)NCCc1ccc(Cl)cc1 12.4%
CN(C1CCCCC1)S(=O)(=O)c1ccc(=S)[nH]c1 16.8%
Cc1cccc(COCC(Cc2ccccc2)N2CCN(C(=O)c3cc(Cl)cc(Cl)c3)CCC2=O)c1 (configuration not stated) 10.4%
Cc1noc(C)c1COc1ccc(C(=O)N2CCN(c3ccccc3O)CC2)cc1 -2.07%
O=C(Nc1nc2ccc(F)cc2s1)C1CC(=O)N(c2ccc3c(c2)OCCO3)C1 (configuration not stated) 3.42%
CC(C)(C)c1ccc(NC(=O)COC(=O)C2CCCC2)cc1 6%
C(=N\Nc1ccccc1)/c1ccc(N2CCOCC2)cc1 11%
COc1ccc(/C=N/Nc2ncnc3sc4c(c23)CCCC4)cc1OC 2.22%
COc1cc(/C=N/Nc2ncnc3sc4c(c23)CCC4)ccc1O 6.14%
O=C(N/N=C/c1ccc(N2CCOCC2)cc1)c1ccccn1 3.4%
Cc1cc2ncn(S(=O)(=O)c3ccc(S(=O)(=O)N4CCCCCC4)cc3)c2cc1C -3.86%
Cn1c(SCC(=O)Nc2ccccc2Cl)nnc1C1CC1 2.31%
COc1ccc([N+](=O)[O-])cc1NS(=O)(=O)c1cc(C(=O)O)ccc1OC -0.88%
C=CCn1c(C)cc(C(=O)COC(=O)C2CC(=O)N(CCc3ccc(OC)c(OC)c3)C2)c1C (configuration not stated) 2.85%
COc1ccc(C=O)cc1COc1ccc(Cl)cc1[N+](=O)[O-] 0.45%
CCCCOc1ccc(C(CC(=O)NC)C(=O)O)cc1 (configuration not stated) 1.11%
CN1c2ccccc2C(O)=C(C(=O)Nc2ccccc2)S1(=O)=O 5.83%
O=C(Nc1ccc(-c2ccccc2)cc1)c1ccccc1 10.2%
Cc1ccc(NC(=O)C2=C(O)c3ccccc3N(C)S2(=O)=O)cc1 10.1%
Cc1ccc(NC(=O)c2ccccc2)cc1 8.58%
Cc1onc(-c2c(F)cccc2Cl)c1C(=O)N=C(N)N1CCCC1 4.34%
CCOC(=O)C1CCCCN1C(=O)c1oc2c(Cl)cc(C)cc2c1C (configuration not stated) -3.11%
CCCCN(C)C(=O)Cc1c(OC)ccc2cc(Br)ccc12 10.7%
COc1ccc(/C=N/n2cncn2)cc1Cn1nc(C)c([N+](=O)[O-])c1C 6.36%
Cc1ccc(SCCN2CCN(C)CC2)cc1 -7.97%
Cc1ccc(SCCN2CCN(CCc3ccccc3)CCC2=O)cc1 12%
CCOc1ccccc1N1CCN(Cc2ccc(OC)c(OC)c2OC)CC1 13.8%
COc1ccc(CN2CCN(C(c3ccc(F)cc3)c3ccc(F)cc3)CC2)c(OC)c1OC 6.11%
COc1ccc(-n2c(SCC(=O)Nc3ccc(Br)cc3)nc(O)cc2=O)cc1 10.3%
OCCC1CN(Cc2ccncc2)CCN1C1CCCC1 (configuration not stated) 5.79%
O=C(c1ccc(F)cc1)N1CCCC(N2CCN(Cc3ccc4c(c3)OCO4)CC2)C1 (configuration not stated) 8.04%
O=C(c1ccncc1)N1CCN(C2CCCCC2)CC1 19.7%
c1ccc(CN2CCC(N3CCN(Cc4ccc5c(c4)OCO5)CC3)CC2)cc1 13.3%
COCCNC(=O)CC(c1ccccc1)c1ccccc1 10.4%
CCOc1ccc(CN(C)C(=O)CN2C(=O)NC3(CCCc4ccccc43)C2=O)cc1 (configuration not stated) 13%
CC(C)(C)NC(=O)C(c1ccccn1)N(C(=O)c1csnn1)C1CCCC1 (configuration not stated) 0.77%
O=C(COc1ccc(C(=O)Nc2ccc(Cl)cc2)cc1)NCc1ccccc1 8.5%
Cc1cc(/C=C2/NC(=O)N(Cc3ccccc3F)C2=O)c(C)n1-c1ccccn1 4.33%
COc1ccc(N(C)S(=O)(=O)c2cccc(C(=O)NCC(c3cccs3)N(C)C)c2)cc1 (configuration not stated) 5.09%
Cc1cc(C)nc(NC(=O)/C=C/c2ccccc2Cl)c1 9.19%
Cc1cc(C)nc(NC(=O)/C=C/c2ccccc2Cl)n1 6.5%
C(=N\n1cnnc1)/c1ccc(N2CCOCC2)s1 10.2%
Clc1cccc(N/N=C/c2ccc(N3CCOCC3)cc2)c1 0.9%
C(=N\N(c1ccccc1)c1ccccc1)/c1ccc(N2CCOCC2)s1 15.3%
CC(C)(C)OC(=O)N/N=C/c1ccc(N2CCOCC2)s1 25.5%
O=C(O)c1cc(N/N=C/c2ccc(N3CCOCC3)s2)ccc1Cl 25.9%
CC(C)NC(=S)N/N=C/c1ccc(N2CCOCC2)cc1 0.94%
O=C(N/N=C/c1ccc(N2CCOCC2)s1)c1ccccc1Br 10%
CCOC(=O)N/N=C\c1ccc(C)s1 3.68%
Cc1ccccc1S(=O)(=O)N(C)C[C@@H]1OCc2ccccc2-c2c(n(C)c3ccccc23)C(=O)N([C@H](C)CO)C[C@@H]1C 14.2%
COc1ccc(Cl)cc1C(=O)NNC(=O)c1n[nH]c2ccccc12 4.94%
Cc1ccc(S(=O)(=O)/N=C(\Nc2cc(C)on2)c2ccc(Cl)cc2)cc1 8.35%
Cc1cn2c(-c3ccc(Cl)cc3)nnc2s1 -3.08%
O=C(NCc1cccnc1)C(=O)NCC1OCCCN1S(=O)(=O)c1ccc(Cl)cc1 (configuration not stated) 1.54%
Cc1cc(=O)cc(C)n1-c1ccc2c(c1)nc(C)n2-c1ccccc1 2.42%
